Test results as given in PubChem BioAssay (EPA / NIEHS).
Inconclusive results are not listed. Activity calls are given as the source filed them. Rule for the calls, unless noted: active = hit-call score of the fitted dose curve at least 0.9, where 1 is the maximum; inactive = score below 0.9.

Assays:
[1] = read-out: E-selectin (Homo sapiens) (UniProt P16581); test: BSK_3C_Eselectin: BioMAP Diversity Plus: 3C Assay for Eselectin Biomarker Activity (AID 2283015); conditions: primary human endothelial cells (HUVEC); actives raise or lower the signal;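 note: cell surface E-selectin protein quantified by ELISA 24 h after dosing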
Outline: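 ELISA read-out of E-selectin on endothelial monolayers after 24 h chemical treatment. Human umbilical vein primary cells served as the system, with DMSO defining baseline activity for bidirectional fitting.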

[2] = read-out: Interleukin-1 alpha (IL1a), IL1A (gene 3552); test: BSK_BE3C_IL1a: BioMAP Diversity Plus: BE3C Assay for Interleukin-1 alpha (IL1a) Biomarker Activity (AID 2283016); conditions: primary human bronchial epithelial cells; actives raise or lower the signal
Outline: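 Signal from IL-1a ELISA, taken 24 h after chemical dosing of human bronchial epithelial cells, is compared with DMSO as baseline using bidirectional curve fitting.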

[3] = read-out: Monocyte Chemoattractant Protein-1 (MCP1), CCL2 (gene 6347); test: BSK_4H_MCP1: BioMAP Diversity Plus: 4H Assay for Monocyte Chemoattractant Protein-1 (MCP1) Biomarker Activity (AID 2283018); conditions: primary human endothelial cells (HUVEC); actives raise or lower the signal
Outline: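 Endothelial cells from umbilical vein were treated with test chemical, then after 24 h MCP-1 levels were quantified by ELISA; endpoint values came from bidirectional fitting with DMSO as baseline of activity.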

[4] = read-out: Human Leukocyte Antigen - DR isotype (HLADR), HLA-DRA (gene 3122); test: BSK_3C_HLADR: BioMAP Diversity Plus: 3C Assay for Human Leukocyte Antigen - DR isotype (HLADR) Biomarker Activity (AID 2283019); conditions: primary human endothelial cells (HUVEC); actives raise or lower the signal
Outline: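 ELISA readout of surface HLA-DR on human umbilical vein endothelium, taken 24 h after chemical treatment. Gain- and loss-of-signal were both fitted relative to DMSO.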

[5] = read-out: Interleukin-8 (IL8), CXCL8 (gene 3576); test: BSK_3C_IL8: BioMAP Diversity Plus: 3C Assay for Interleukin-8 (IL8) Biomarker Activity (AID 2283020); conditions: primary human endothelial cells (HUVEC); actives raise or lower the signal
Outline: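 Endothelial primary cells of human umbilical vein origin are dosed with chemical; after 24 h the IL-8 biomarker is measured by ELISA, and concentration–response is fitted in both directions versus DMSO.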

[6] = molecular target: human Vitamin D Receptor (VDR), VDR (gene 7421) (UniProt P11473); test: ATG_VDR_TRANS: Attagene TRANS-FACTORIAL HepG2 Assay for human Vitamin D Receptor (VDR) (AID 2283022; active = hit-call score of the fitted dose curve at least 0.9, where 1 is the maximum)
Outline: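 Steps: transfect HepG2 with GAL4-UAS-driven reporter constructs; dose compounds 24 h; isolate RNA, reverse-transcribe, PCR-amplify with 6-FAM-labelled primer extension and HpaI digestion; quantify fragments by capillary electrophoresis relative to DMSO.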

[7] = BSK_3C_SRB: Viability Assessment in the BioMAP Diversity Plus: 3C Assay (AID 2283023); conditions: primary human endothelial cells (HUVEC);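 note: fitted both ways against DMSO so a hit may be signal rise or drop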
Outline: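 Absorbance at 560 nm of sulforhodamine B-stained (0.1%) total protein served as a cytotoxicity readout in human umbilical vein endothelial cells, 24 h after chemical treatment. Signal was fitted bidirectionally relative to DMSO.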

[8] = BSK_3C_Vis: BioMAP Diversity Plus: 3C Assay for Morphology Visualization (AID 2283025); conditions: primary human endothelial cells (HUVEC);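 note: fitted both ways so gain or loss versus DMSO counts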
Outline: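 Morphology read by light microscopy serves as a background control for the multiplexed 3C assay in human umbilical vein endothelial cells, taken 24 h after dosing, with DMSO as the negative control and bidirectional curve fitting.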

[9] = read-out: Pselectin, SELP (gene 6403); test: BSK_4H_Pselectin: BioMAP Diversity Plus: 4H Assay for Pselectin Biomarker Activity (AID 2283026); conditions: primary human endothelial cells (HUVEC); actives raise or lower the signal
Outline: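 Endothelial primary cells (human umbilical vein) are dosed, incubated 24 h, and assayed for surface P-selectin by ELISA; responses in either direction are fitted relative to the DMSO negative control.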

[10] = BSK_4H_SRB: Viability Assessment in the BioMAP Diversity Plus: 4H Assay (AID 2283027); conditions: primary human endothelial cells (HUVEC);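 note: cells exposed to compound for 24 h before staining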;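 for AC50: curves fitted both ways versus DMSO so AC50 may be loss or gain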
Outline: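 Cytotoxicity readout: sulforhodamine B (0.1%) staining of total protein after 10% TCA fixation, measured at 560 nm in human umbilical vein endothelium at 24 h. DMSO set the baseline; fitting was bidirectional.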

[11] = BSK_BE3C_SRB: Viability Assessment in the BioMAP Diversity Plus: BE3C Assay (AID 2283028); conditions: primary human bronchial epithelial cells
Outline: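 Cells (human bronchial epithelial, primary) are treated with chemicals, and after 24 h the parallel cultures are fixed in 10% TCA. These are then stained with 0.1% SRB and read at 560 nm. Gain or loss of signal is fitted relative to DMSO.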

[12] = read-out: Thrombomodulin, THBD (gene 7056); test: BSK_3C_Thrombomodulin: BioMAP Diversity Plus: 3C Assay for Thrombomodulin Biomarker Activity (AID 2283029); conditions: primary human endothelial cells (HUVEC); actives raise or lower the signal
Outline: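 Endothelial cells from umbilical vein are dosed with test chemical and incubated 24 h. Thrombomodulin is then quantified by ELISA, with DMSO serving as negative control and activity baseline.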

[13] = read-out: Urokinase-type plasminogen activator receptor (uPAR), PLAUR (gene 5329); test: BSK_4H_uPAR: BioMAP Diversity Plus: 4H Assay for Urokinase-type plasminogen activator receptor (uPAR) Biomarker Activity (AID 2283030); conditions: primary human endothelial cells (HUVEC); actives raise or lower the signal
Outline: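 Cell-surface uPAR ELISA signal, measured 24 h after dosing human umbilical vein endothelial cells, was analyzed with bidirectional fitting relative to DMSO. Parallel SRB staining of total protein tracked overt cytotoxicity.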

[14] = molecular target: Retinoic acid receptor RXR-alpha (Homo sapiens) (UniProt P19793); test: ATG_RXRa_TRANS: Attagene TRANS-FACTORIAL HepG2 Assay for human Retinoid X Receptor alpha (RXRa) (AID 2283012; active = hit-call score of the fitted dose curve at least 0.9, where 1 is the maximum)
Outline: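 Measures exogenous chimeric NR-GAL4 activity in transfected HepG2 liver cells after 24 h of dosing. Induced reporter mRNA was detected by RT-PCR with capillary electrophoresis, and gain of signal was analysed against DMSO.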

[15] = molecular target: human Retinoid X Receptor beta (RXRb), RXRB (gene 6257) (UniProt P28702); test: ATG_RXRb_TRANS: Attagene TRANS-FACTORIAL HepG2 Assay for human Retinoid X Receptor beta (RXRb) (AID 2283013; active = hit-call score of the fitted dose curve at least 0.9, where 1 is the maximum)
Outline: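 Chimeric receptor-Gal4 activity was assessed in transiently transfected human HepG2 cells after 24 h exposure. Transcripts from GAL4-UAS reporters were quantified by fluorescent RT-PCR and capillary electrophoresis, with DMSO as negative control and baseline.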

[16] = read-out: Monokine induced gamma interferon (MIG), CXCL9 (gene 4283); test: BSK_3C_MIG: BioMAP Diversity Plus: 3C Assay for Monokine induced gamma interferon (MIG) Biomarker Activity (AID 2283021); conditions: primary human endothelial cells (HUVEC); actives raise or lower the signal
Outline: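 Endothelial primary cells (human umbilical vein) are dosed with test chemical in the 3C system. MIG levels are measured by ELISA at 24 h and fitted in both directions relative to DMSO.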

[17] = read-out: Matrix Metallopeptidase 1 (MMP1), MMP1 (gene 4312); test: BSK_BE3C_MMP1: BioMAP Diversity Plus: BE3C Assay for Matrix Metallopeptidase 1 (MMP1) Biomarker Activity (AID 2283024); conditions: primary human bronchial epithelial cells; actives raise or lower the signal
Outline: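 MMP1 signal, measured by ELISA after a 24 h chemical exposure of human primary bronchial epithelial cells, is analysed with bidirectional fitting using DMSO as negative control.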

[18] = read-out: Monocyte Chemoattractant Protein-1 (MCP1), CCL2 (gene 6347); test: BSK_3C_MCP1: BioMAP Diversity Plus: 3C Assay for Monocyte Chemoattractant Protein-1 (MCP1) Biomarker Activity (AID 2283017); conditions: primary human endothelial cells (HUVEC); actives raise or lower the signal
Outline: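 ELISA read-out of MCP-1 from human umbilical vein endothelial cell cultures harvested 24 h post-dosing. Gain or loss of signal was fitted relative to DMSO.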

[19] = molecular target: human Thyroid Receptor alpha (THRa1), THRA (gene 7067) (UniProt P10827); test: ATG_THRa1_TRANS: Attagene TRANS-FACTORIAL HepG2 Assay for human Thyroid Receptor alpha (THRa1) (AID 2283014; active = hit-call score of the fitted dose curve at least 0.9, where 1 is the maximum)
Outline: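 Reporter transcript induction, read by capillary electrophoresis of 6-FAM-labelled RT-PCR products, reflects activity of a transfected THRa1-Gal4 fusion in HepG2 liver cells. Cells were dosed for 24 h; activity was fitted in the positive direction against DMSO.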

Measured: AC50

Sequence of human Thyroid Receptor alpha (THRa1), THRA (gene 7067) (P10827 whole entry, looked up, the tested form may be a part): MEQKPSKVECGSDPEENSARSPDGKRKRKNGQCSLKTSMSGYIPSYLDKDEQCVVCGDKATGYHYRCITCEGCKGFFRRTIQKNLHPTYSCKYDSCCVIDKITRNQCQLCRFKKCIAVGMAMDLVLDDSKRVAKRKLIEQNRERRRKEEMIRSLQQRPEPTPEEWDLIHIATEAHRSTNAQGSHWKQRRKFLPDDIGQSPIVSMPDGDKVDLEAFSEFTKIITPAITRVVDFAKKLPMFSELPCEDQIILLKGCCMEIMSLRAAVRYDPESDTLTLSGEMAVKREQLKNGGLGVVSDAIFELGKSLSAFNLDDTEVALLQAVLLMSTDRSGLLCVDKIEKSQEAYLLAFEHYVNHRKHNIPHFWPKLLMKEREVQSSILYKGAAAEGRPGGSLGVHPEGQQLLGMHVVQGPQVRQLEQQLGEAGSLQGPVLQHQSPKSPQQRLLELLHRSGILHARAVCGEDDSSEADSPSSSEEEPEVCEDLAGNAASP
Sequence of Retinoic acid receptor RXR-alpha (Homo sapiens) (P19793 whole entry, looked up, the tested form may be a part): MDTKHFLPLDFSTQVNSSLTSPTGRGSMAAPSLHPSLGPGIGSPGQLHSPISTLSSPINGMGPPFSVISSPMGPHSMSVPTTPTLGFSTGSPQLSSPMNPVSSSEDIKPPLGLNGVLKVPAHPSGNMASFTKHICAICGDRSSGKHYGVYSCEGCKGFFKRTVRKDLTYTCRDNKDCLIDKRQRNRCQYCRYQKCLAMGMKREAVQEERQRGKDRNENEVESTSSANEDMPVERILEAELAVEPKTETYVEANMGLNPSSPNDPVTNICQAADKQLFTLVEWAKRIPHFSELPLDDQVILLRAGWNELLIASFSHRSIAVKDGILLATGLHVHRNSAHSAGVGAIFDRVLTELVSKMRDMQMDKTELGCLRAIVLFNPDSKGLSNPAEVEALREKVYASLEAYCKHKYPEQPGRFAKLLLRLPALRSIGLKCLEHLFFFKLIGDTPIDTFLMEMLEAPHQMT
Sequence of human Retinoid X Receptor beta (RXRb), RXRB (gene 6257) (P28702 whole entry, looked up, the tested form may be a part): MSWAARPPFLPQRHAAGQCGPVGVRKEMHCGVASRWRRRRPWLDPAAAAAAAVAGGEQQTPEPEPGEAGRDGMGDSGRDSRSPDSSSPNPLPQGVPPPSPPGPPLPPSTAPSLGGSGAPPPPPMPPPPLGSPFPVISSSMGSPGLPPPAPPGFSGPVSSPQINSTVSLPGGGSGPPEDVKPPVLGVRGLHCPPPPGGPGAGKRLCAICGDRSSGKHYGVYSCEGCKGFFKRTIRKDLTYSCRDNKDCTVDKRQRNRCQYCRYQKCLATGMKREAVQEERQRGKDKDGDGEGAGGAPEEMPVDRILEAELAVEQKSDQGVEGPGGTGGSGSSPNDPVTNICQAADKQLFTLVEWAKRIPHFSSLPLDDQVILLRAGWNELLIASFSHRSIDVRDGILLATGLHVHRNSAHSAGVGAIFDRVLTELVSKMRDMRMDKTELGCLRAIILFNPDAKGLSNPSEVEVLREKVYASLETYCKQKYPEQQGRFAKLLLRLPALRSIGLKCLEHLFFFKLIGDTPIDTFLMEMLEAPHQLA
Sequence of E-selectin (Homo sapiens) (P16581 whole entry, looked up): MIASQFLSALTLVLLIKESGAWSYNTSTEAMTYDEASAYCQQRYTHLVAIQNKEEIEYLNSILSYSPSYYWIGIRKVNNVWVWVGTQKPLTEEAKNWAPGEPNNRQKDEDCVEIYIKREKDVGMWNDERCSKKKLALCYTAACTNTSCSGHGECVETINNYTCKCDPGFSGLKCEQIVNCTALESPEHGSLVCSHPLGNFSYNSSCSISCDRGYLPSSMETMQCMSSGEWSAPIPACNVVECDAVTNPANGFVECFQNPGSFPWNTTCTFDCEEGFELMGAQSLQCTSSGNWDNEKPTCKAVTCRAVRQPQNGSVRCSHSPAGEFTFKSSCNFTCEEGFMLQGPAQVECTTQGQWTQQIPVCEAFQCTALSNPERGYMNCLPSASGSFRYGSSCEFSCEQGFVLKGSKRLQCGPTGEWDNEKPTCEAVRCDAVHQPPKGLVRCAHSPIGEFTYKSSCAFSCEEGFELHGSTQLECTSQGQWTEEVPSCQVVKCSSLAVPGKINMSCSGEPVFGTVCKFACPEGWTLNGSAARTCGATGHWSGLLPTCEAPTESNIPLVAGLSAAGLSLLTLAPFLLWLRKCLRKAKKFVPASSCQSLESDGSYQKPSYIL
Sequence of human Vitamin D Receptor (VDR), VDR (gene 7421) (P11473 whole entry, looked up, the tested form may be a part): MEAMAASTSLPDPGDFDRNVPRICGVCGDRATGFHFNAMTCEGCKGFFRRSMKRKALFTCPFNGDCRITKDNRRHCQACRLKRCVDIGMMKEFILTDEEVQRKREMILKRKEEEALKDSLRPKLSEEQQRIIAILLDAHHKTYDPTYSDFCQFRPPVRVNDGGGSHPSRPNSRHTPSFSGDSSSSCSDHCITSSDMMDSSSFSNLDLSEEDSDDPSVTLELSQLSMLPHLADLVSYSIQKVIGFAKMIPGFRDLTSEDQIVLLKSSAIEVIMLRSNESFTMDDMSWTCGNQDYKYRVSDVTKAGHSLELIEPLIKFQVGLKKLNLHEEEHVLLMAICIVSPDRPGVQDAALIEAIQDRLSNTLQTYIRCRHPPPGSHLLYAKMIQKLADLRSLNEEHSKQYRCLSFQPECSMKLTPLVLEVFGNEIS

OC(CCl)CCl
not listed: [14] | [15] | [16] | [17] | [18] | [19]
inactive: all other assays above

NC(N)=O
not listed: [6] | [18] | [19]
inactive: all other assays above

Cn1cc[nH]c1=S
not listed: [6] | [14] | [17] | [19]
inactive: all other assays above

CC(C)CCCCCCOC(=O)C1CCCCC1C(=O)OCCCCCCC(C)C (configuration not stated)
not listed: [14] | [15] | [17]
inactive: all other assays above

CC(C)CC(C)O (configuration not stated)
not listed: [6] | [14] | [15] | [19]
inactive: all other assays above

OC[C@H]1O[C@@](CO)(O[C@H]2O[C@H](CO)[C@@H](O)[C@H](O)[C@H]2O)[C@@H](O)[C@@H]1O
not listed: [6] | [18] | [19]
inactive: all other assays above

O=S1(=O)CCCO1
not listed: [6] | [14] | [16] | [18]
inactive: all other assays above

OCCNCCO
not listed: [6] | [15] | [17] | [18] | [19]
inactive: all other assays above

CCCCC(CC)C(=O)OCCOCCOCCOC(=O)C(CC)CCCC (configuration not stated)
not listed: [6] | [15] | [17] | [18] | [19]
inactive: all other assays above

CC(=O)c1ccccc1
not listed: [6] | [15] | [16]
inactive: all other assays above

C=CN1CCCC1=O
not listed: [6] | [15] | [17] | [19]
inactive: all other assays above

CCCCN1C(=O)[C@@H]([C@H](O)C2CCCCC2)NC(=O)C12CCN(Cc1ccc(Oc3ccc(C(=O)O)cc3)cc1)CC2
inactive: [1] | [2] | [3] | [5] | [17] | [9] | [11] | [12]
active: [4] 32.1 µM | [7] 27.3 µM | [8] 39 µM | [10] 23.6 µM | [13] 20 µM

CCCC(CCC)C(=O)O
not listed: [16] | [18] | [19]
inactive: all other assays above

O=C(O)c1cccc(C(=O)O)c1
not listed: [6] | [15] | [17] | [18]
inactive: all other assays above

OC(Cn1cncn1)(Cn1cncn1)c1ccc(F)cc1F
not listed: [14] | [17] | [18]
inactive: all other assays above

O=C(O)c1cccc(C[C@@H]2COc3ccc(OCc4nc5cc(F)ccc5s4)cc3[C@@H]2O)c1
not listed: [6] | [18] | [19]
inactive: all other assays above

CCn1nc(C)c2c1C(=O)NCC(c1ccc(O)cc1)=N2
not listed: [6] | [14] | [17] | [18]
inactive: all other assays above

OCCOCCOCCO
not listed: [5] | [17] | [19]
inactive: all other assays above

Cc1nc(-c2ccccn2)ncc1C(=O)Nn1cc(C)c2cc(F)ccc21
active: [4] 20 µM | [7] 20 µM
not listed: [14] | [15]
inactive: all other assays above

OC[C@H]1O[C@@H]2O[C@H]3[C@H](O)[C@@H](O)[C@@H](O[C@H]4[C@H](O)[C@@H](O)[C@@H](O[C@H]5[C@H](O)[C@@H](O)[C@@H](O[C@H]6[C@H](O)[C@@H](O)[C@@H](O[C@H]7[C@H](O)[C@@H](O)[C@@H](O[C@H]1[C@H](O)[C@H]2O)O[C@@H]7CO)O[C@@H]6CO)O[C@@H]5CO)O[C@@H]4CO)O[C@@H]3CO
not listed: [14] | [16] | [19]
inactive: all other assays above

NC(=O)N1c2ccccc2C=Cc2ccccc21
not listed: [6] | [15] | [16]
inactive: all other assays above

c1ccc2cc3ccccc3cc2c1
not listed: [15] | [16] | [18]
inactive: all other assays above

NC(=O)N(O)[C@@H]1COc2cc(OCc3ccccc3)ccc21
not listed: [14] | [15] | [16] | [19]
inactive: all other assays above
